Rows were chosen to be rich in hits. Some 12% of all compounds tested hit in one or more screens of this group.
Cl transport mod = modulators of human KCC2 chloride dependent transport. KCC2 cells, thallium flux FluoZin-2 fluorescence. B-score of Tl+ flux slope (higher = more flux/activation; lower = inhibition) at 10 µM. 190,000 tested, 2.2% active. AID 1456;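 active means thallium flux slope and its plate-corrected score both differing from the plate sample mean at a set confidence after two filtering rounds, in either direction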;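 further: slope of fluorescence scaled to starting intensity during 10 to 20 s after thallium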
m-calpain inh = blocks pig calpain II enzyme activity; purified calpain II, fluorogenic peptide substrate, 30 min; inhibition, % at 16 µM; 220,000 tested, 0.37% active; AID 1236;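 active means inhibition above about 50%, limit read from the data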
ROMK mod = human ROMK K+ channel modulation, primary screen | AID 1918 | P48048 | B-score at 10 µM | 130,000 tested, 2% active | Tet-inducible ROMK, thallium flux fluorescence; actives lie on both sides;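 active means signal ratio slope over the read window, or its plate-corrected B-score, at least 3 SD from the plate mean, either direction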;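 further: B-score of the F/F0 ratio slope over 7 to 12 s after thallium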
WT yeast gro inh = growth inhibition of WT yeast, mitochondrial fusion screen | mitochondrial fusion phenotypic screen, WT strain | inhibition, % at 10 µM | 190,000 tested, 2.1% active | AID 1362; in the data active means inhibition above about 58%; tested in S. cerevisiae
Lmaj promast = inhibitors of Leishmania major promastigote growth; Leishmania major promastigotes, resazurin fluorescence viability; inhibition, % at 10 µM; 200,000 tested, 9% active; AID 1063; in the data active means inhibition above about 50%;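 further: promastigotes grown with compound for 44 hours at 28 °C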
Each line names hits and unclear results; the compound was inactive in the other large screens.

CNC(=O)C1=C(C)NC(=S)NC1c1cc2c(cc1OC)CCCC2 (stereo not given)	none (no result: ROMK mod)
Cn1c(C(=O)OC(C(=O)NC2CCCCC2)c2cccnc2)cc2sccc21 (stereo not given)	Lmaj promast 97
Cc1cccc(C)c1Nc1c(-c2ccccn2)nc2ccccn12	Lmaj promast 100.3
CCOc1cccc2cc(C(=O)NCCC3=CCCCC3)c(=O)oc12	none
CN(C)S(=O)(=O)c1ccc(NC(=O)CN2CCC(Cc3ccccc3)CC2)cc1	Lmaj promast 76.0
CCn1c(-c2csc3ccccc23)n[nH]c1=S	none (no result: ROMK mod)
Nc1cc(=O)[nH]c(SCc2ccc(Cl)cc2)n1	Lmaj promast 69.3 (no result: Cl transport mod)
C=CCn1cnc2c(nnn2-c2ccc(Cl)cc2)c1=O	none
COC(=O)c1ccccc1NC(=O)c1ccc(NS(C)(=O)=O)cc1	none
Cc1oc(-c2cccc(Cl)c2)nc1CN1CCCC(C(=O)NCc2ccco2)C1 (stereo not given)	none (no result: Cl transport mod)
N#CCC1c2ccccc2CCN1C(=O)Nc1cccc(Cl)c1 (stereo not given)	Lmaj promast 63.2 (no result: Cl transport mod, ROMK mod)
CCOC(=O)c1cc2sccc2n1CC(=O)N1CCCc2ccccc21	Lmaj promast 91.7
O=C(O)c1ccc(NS(=O)(=O)c2cc(Cl)ccc2Cl)cc1	Lmaj promast 94.5
O=C(Cn1nc(C(F)F)cc1C(F)F)NNC(=S)Nc1ccc([N+](=O)[O-])cc1	none (no result: Cl transport mod)
COC(=O)c1cccc(C(=O)N2CCCC(C(=O)c3cc(F)ccc3F)C2)c1 (stereo not given)	none (no result: ROMK mod)
COc1ccc(OC)c(CN2CCC(C(=O)N3CCN(c4ccccc4F)CC3)CC2)c1	none
Cc1ccc(C(=O)c2cc(C)sc2NC(=O)CN2CCN(C(=O)c3ccco3)CC2)cc1	WT yeast gro inh 79, Lmaj promast 50 (no result: Cl transport mod, ROMK mod)
O=C1CSC(=S)N1Cc1cccnc1	Lmaj promast 100 (no result: ROMK mod)
C(=C\c1ccccc1)/CSc1nnc(-c2ccncc2)n1Cc1ccco1	Cl transport mod -5.05
CCN1CCN(c2ccc(N=Cc3ccccc3O)cc2)CC1	none
CCOc1ccc(-n2c(=O)c3sccc3n(CC(=O)NCCc3ccc(OC)c(OC)c3)c2=O)cc1	none
CCc1c(C)nc2ncnn2c1N1CCC(C(=O)NCc2cccc(OC)c2)CC1	none (no result: ROMK mod)
CCCCOc1ccc(C(=O)N/C(=C\c2cccc([N+](=O)[O-])c2)C(=O)OC(C)C)cc1	m-calpain inh 51 (no result: ROMK mod)
CCOC(=O)c1c(C)[nH]c(C(=O)CSc2nnc(-c3cccs3)n2Cc2ccccc2)c1C	none (no result: ROMK mod)
Cc1csc(NC(=O)c2cc3c(C)nn(Cc4ccccc4Cl)c3s2)n1	Lmaj promast 96 (no result: ROMK mod)
COCc1ccc(CN2CCCC(CO)(Cc3ccccc3)C2)o1 (stereo not given)	none
C=CCc1ccc(OCCOCCNCCCC)c(OC)c1	Lmaj promast 96
O=C(CCN1C(=O)C2C3C=CC(C3)C2C1=O)N1CCN(c2ccccn2)CC1 (stereo not given)	none (no result: ROMK mod)
CCC(=O)N1CCc2cc(Br)cc(S(=O)(=O)NCc3ccco3)c21	none (no result: ROMK mod)
O=C1CN(C(=O)CNCc2ccc(Cl)cc2)c2ccccc2N1	none (no result: ROMK mod, WT yeast gro inh, Lmaj promast)
O=C(NNC(=O)c1sccc1-n1cccc1)c1cccs1	none
O=C(N/N=C/c1cc([N+](=O)[O-])ccc1O)c1ccc2c(c1)OCCO2	Lmaj promast 98.0 (no result: ROMK mod)
CCOc1cc(CNCCO)cc(Br)c1OCc1ccccc1	Lmaj promast 75
O=C(COc1ccc(Br)cc1Cl)NC(=S)N1CCc2ccccc21	Cl transport mod 23 (no result: ROMK mod)
NS(=O)(=O)c1ccc(CNC(=S)Nc2ccc(F)c(Cl)c2)cc1	none
CC(C)(CO)Nc1nc(Nc2ccccc2)nc(Nc2ccccc2)n1	Lmaj promast 74.5 (no result: ROMK mod)
Cc1cc(N2CCN(Cc3nc(-c4ccc(F)cc4)oc3C)CC2)cc(C)n1	Lmaj promast 93
CCOC(=O)N1CCC2(CC1)C(C#N)=C(N)Oc1n[nH]c(CSc3ccc(C)cc3)c12	m-calpain inh 91
Cc1cc(C(=O)CN2CCCC(C)C2)c(C)n1-c1ccc(F)cc1 (stereo not given)	Lmaj promast 73 (no result: ROMK mod)
NC(=O)c1cc(Cc2ccccc2)sc1NC(=O)c1ccco1	WT yeast gro inh 72.3
N#Cc1c(NCCCO)nc(-c2ccco2)c2c1CCCC2	none
COC(C[C@@H]1O[C@@H]1[C@H](O)COCc1ccccc1)OC	none (no result: ROMK mod, WT yeast gro inh, Lmaj promast)
O=[N+]([O-])c1cccc(CNC2CCCCCC2)c1	Lmaj promast 86.2
